The structures appear in SMILES notation. Records with an inconclusive call do not appear. A call without a number means that no potency is given here. Activity calls are given as the source filed them. Calls come from the whole dose curve; as a rule, active = well fitted inhibition curve with a large enough effect; inconclusive = small, poorly fitted or top-dose-only effect; inactive = flat fitted curve, though single readings scatter.
Potency is the fitted concentration of half-maximal effect.

This assay is described as follows: P-glycoprotein substrates identified in KB-8-5-11 adenocarcinoma cell line, qHTS therapeutic library screen (AID 1346987). Note: nearly all actives have a fitted effect of over 65% in size. The settings on record: KB-8-5-11 (P-gp overexpressing) viability, CellTiter-Glo, 72 h; series mostly up to 44.5 µM. The essentials:
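P-gp-mediated resistance screen: KB-8-5-11 cells treated 72 h with compounds in dose-response. CellTiter-Glo viability.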
For orientation: In qHTS, concentration-response curves come from the screen itself.
With `CC1=C2C[C@@]3(C)C(CCC[C@@H]3C)C(O)C2OC1=O` (stereo partly specified), the Potency entry is “inactive”. Then `O=S1(=O)CCN(Cc2cc(NCC3CCOCC3)c3[nH]c(-c4ccccc4)cc3c2)CC1`, with “inactive”; and `CC(=O)OC1C(=O)C2C3OCC4=C3[C@@](C)(CC[C@@H]4O)CC[C@]2(C)[C@H]1C(C)C` (stereo partly specified), with “inactive”. `CC(C)n1cnc2c(-c3cnc(N)nc3)nc(N3CCOCC3)nc21`: the Potency is 709 nM (active). In the case of `C=CC(=O)Nc1cc(-n2c(=O)ccc3cnc4ccc(-c5ccc(NS(C)(=O)=O)cc5)cc4c32)ccc1C` it was “inactive”; in that of `COc1cc2nc(C3CC3)nc(N3CCN(c4ccccc4OC)CC3)c2cc1OC`, 20600 nM (active). In the case of `O=C(NNc1nc2cc(F)ccc2n2cccc12)c1cnccn1` it was 2310 nM (active); in that of `COc1cc(C(C)=O)c(OC)c2c1OC(C)(C)C=C2`, “inactive”. In the case of `O=C(Nc1ccc(N(Cc2ccsc2)C(=O)Cn2nnc3ccccc32)cc1)C1CC1` it was “inactive”; in that of `COc1ccc([C@H]2Cc3cccc(O)c3C(=O)O2)cc1OC`, “inactive”; in that of `O=C(C1CCCCC1)N(CCN1CCN(c2ccccc2O)CC1)c1ccccn1`, “inactive”.

For `CCCCOc1ccc(S(=O)(=O)n2c(C)nc3ccccc32)cc1`, the Potency entry was “inactive”.

As for `NCCC(=O)[N-][C@@H](Cc1cnc[nH]1)C(=O)O.[Zn]`, the Potency result is “inactive”. In the case of `Cc1cc(NC(=O)c2cccc(NC(=O)/C=C/CN(C)C)c2)ccc1Nc1nccc(-c2cccnc2)n1` it was “inactive”.

`Cc1cccc(C)c1N(CCCc1cccnc1)C(=O)C(C)N` (stereo unspecified): the Potency entry was “inactive”. With `C/C=C(\C)C(=O)OC1C=C(C)CC(OC(=O)c2ccc(O)cc2)C2C1(C)CCC2(O)C(C)C` (stereo unspecified), the Potency result is “inactive”.
